Compound activity (PubChem BioAssay)
TcdB GH inh – inhibitors of Clostridioides difficile toxin B glycohydrolase; inhibition, % at 9.99 µM; TcdB glycohydrolase enzymatic assay, plate reader; 350,000 tested, 0.24% active; P18177; in the data active means inhibition above about 10%
Mtb hypoxia rep – inhibitors of hypoxia-regulated fluorescent reporter in Mycobacterium tuberculosis | M. tuberculosis hypoxia-regulated fluorescent reporter, fluorescence | fluorescence inhibition, % (no concentration beside the values) | 300,000 tested, 0.1% active | AID 1159583; in the data active means fluorescence inhibition mostly above about 23%, no sharp cut-off; inactive means mostly below about 17%
ugtP null kill – kills S. aureus RN4220 lacking UgtP; S. aureus RN4220 ugtP deletion, OD600 growth, 16 h; growth inhibition, % (no concentration beside the values); 330,000 tested, 0.54% active; AID 1259309; in the data active means growth inhibition above about 68%;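 further: plate controls were untreated wells for no effect and antibiotic for full effect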
BioA inh – inhibitors of Mycobacterium tuberculosis BioA enzyme; AID 602481; inhibition, % at 9.99 µM; purified M. tuberculosis BioA enzyme, plate reader; 360,000 tested, 0.096% active; in the data active means inhibition above about 40%
Sa RN4220 lethal – S. aureus RN4220 growth inhibition. OD600, 16 h. inhibition, % (no concentration beside the values). 330,000 tested, 0.33% active. AID 1259311; in the data active means inhibition above about 85%;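 further: plate controls were untreated cells for no effect and reference antibiotic for full effect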
Y pestis TopoI – Y. pestis Topo-I inhibition via cleavage products; 360,000 tested, 0.064% active; Y. pestis Topo-I cleavage product accumulation, plate reader; AID 504884; activity, % at 10 µM; in the data active means activity above about 50%, passing the limit was not always enough
An asterisk follows results filed as active; · = no result shown; ! = not confirmed by another sample. Shown are actives, neighbours in structure and some others; about 0.75% of the full set was active somewhere.

SMILES	TcdB GH inh	Mtb hypoxia rep	ugtP null kill	BioA inh	Sa RN4220 lethal	Y pestis TopoI
Nc1ccc2c(c1)C(=NO)c1ccccc1-2	1.2	·	·	-2.0	·	-3.2
O=C(COC(=O)CCCNC(=O)c1ccc(Cl)cc1)Nc1cc(Cl)c(Cl)cc1Cl	·	-0.1	10.2	-2.2	4.3	-1.2
CN(C(=O)c1cccc(Nc2ccc(-c3ccc4c(c3)OCCO4)nn2)c1)C1CCCCC1	·	10.8	99.4*	0.1	87.7*	17.2
CC(=O)N/C(=N/c1nc(C)cc(C)n1)Nc1ccc(Cl)cc1Cl	·	5.0	14.1	·	0.6	·
N#CC(C#N)=c1ccc2c(c1)N1C3=C(CCCC3)CC3CCCCC31N=2 (centres undefined)	·	·	91.7*	1.2	90.9*	8.1
CC(C)CN(C(=O)COC(=O)c1c2c(nc3ccccc13)CCC2)c1c(N)n(Cc2ccccc2)c(=O)[nH]c1=O	0.8	0.1	5.2	-0.4	-4.6	59.9*
COc1ccc(NC(=O)CN2CCN(c3nc(-c4cccc(OC)c4)cs3)CC2)cc1	·	6.5	4.3	-2.3	3.1	-4.5
NS(=O)(=O)c1ccc(NC(=S)NCc2ccc3c(c2)OCO3)cc1	11.8*	3.8	1.9	·	8.2	-5.3
Cc1ccc(C2(C)NC(=O)N(CC(=O)N3CCc4ccccc43)C2=O)cc1 (centres undefined)	0.7	-0.7	-8.5	·	-0.4	4.6
CC(=NOC(=O)c1ccc(C(F)(F)F)cc1)c1oc(C)nc1C	·	8.3	5.5	·	5.8	·
CN(C)CCCNC(=O)c1ccc(-c2nc(-c3ccc(Cl)cc3)cs2)cc1	·	9.5	84.2*	1.8	31.7	-36.6
Oc1ccc(/C=N/Nc2nc(N3CCCC3)nc(N3CCCC3)n2)cc1O	21.0*	·	·	0.7	·	13.1
CCCC(=O)NC(=S)Nc1ccc(NC(=O)c2cccs2)cc1	·	·	72.4	·	2.8	2.6
COc1ccc(-c2ccc(/C=C3/C(=N)N4C=CSC4=NC3=O)o2)c([N+](=O)[O-])c1	·	-1.4	94.0*	1.4	20.6	-10.3
COc1ccc(C(C)=NNC(=O)c2ccc(CSc3nncn3C)cc2)cc1	·	-4.7	3.5	·	3.2	·
C#CCOCCOCCOCCNc1nc(N2CCN(C(=O)Cn3cc(CCCN=C(N)N)nn3)CC2)nc(N2CCN(C(=O)C(C(C)CC)n3cc(CCC(=O)O)nn3)CC2)n1 (centres undefined)	·	5.9	0.4	·	4.2	·
Cc1ccc(Cl)cc1C1=CC(=O)C[C@H](c2ccc(F)cc2)C1	1.5	·	·	-2.0	·	69.3*
Cc1cc(N/N=C/c2ccncc2)nc2ccccc12	11.6*	·	·	·	·	8.5
O=C(CON=Cc1ccc2c(c1)OCO2)Nc1cccc(Br)c1	·	3.9	-3.2	·	1.7	·
Cc1ccc(C)c(NC(=O)CN(C)C(=O)c2cc(S(=O)(=O)N3CCOCC3)ccc2N2CCCC2)c1	0.8	2.5	7.8	-0.5	0.8	-7.4
CCCCCn1c(=O)c(C(=O)Nc2ccccc2Cl)c(O)c2ccccc21	0.7	8.9	23.5	0.4	5.4	3.8
CN(C)CCCN(C(=O)c1ccc2c(c1)CCCC2)c1nc2ccc(Cl)cc2s1	-3.1	38.3*	-13.5	·	25.1	-10.4
c1ccc2[nH]c(-c3ccc4c(c3)OCO4)nc2c1	11.2*	2.8	-0.2	2.1	-1.0	6.2
C=C1CSc2nc(=O)c3c4c(sc3n21)CCC4	·	42.5*	-8.6	1.7	4.0	10.8
CCCOc1ccc(C2=CC(=O)C[C@H](c3ccc(OC)cc3)C2)cc1	0.2	·	·	-0.5	·	60.3*
SMILES	TcdB GH inh	Mtb hypoxia rep	ugtP null kill	BioA inh	Sa RN4220 lethal	Y pestis TopoI
CN(C)c1ccnc(-n2cccc2C=NOCc2ccccc2)c1C#N	·	·	7.5	·	0.7	·
CCN(CC)c1ccc(C=NNc2nc3ccccc3[nH]2)cc1	·	7.1	98.8*	·	97.3*	·
O=C1C2=C(NC(=S)NC2c2ccc(Cl)cc2)NC(c2ccc(Cl)cc2)N1c1ccc(Cl)cc1 (centres undefined)	·	0.2	93.1*	-0.7	100.1*	16.2
CC(=O)N1C(C)C=C[C@]1(Cc1ccccc1)C(=O)NCc1cc(F)cc(C(F)(F)F)c1 (some centres undefined)	·	10.7	-6.0	·	7.6	·
CCOC(=O)C1C2COc3ccccc3C2N2C(=O)N(c3cccc(C)c3)C(=O)[C@]12C (some centres undefined)	·	2.8	-0.7	·	0.2	·
O=[N+]([O-])c1ccc(O)c(-c2nc(-c3ccccc3)c(-c3cccs3)[nH]2)c1	·	3.6	84.9*	0.7	87.5*	-3.3
